Unmarked numbers belong to inactive results.
test system: Caenorhabditis elegans L1 (N2); assay: survival and reproduction score of C. elegans L1 (0: 0-10 living worms, 1: 11-20, 2: 21-50, 3: >50, 4: overgrown) (score 0-4); higher = more worms, less nematicidal, active = 1 or less; extreme values may be limits of the assay; conditions: 60 µM; 6 days; temperature: 20 °C
Summary of the method: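 Each 96-well well received about 20 synchronized N2 L1 worms of C. elegans, E. coli HB101 and liquid NGM, plus compound pinned to 60 µM final (0.6% v/v DMSO). Sealed plates were incubated with shaking at 200 rpm, 20 °C, for 6 days. Survival and reproduction were rated under a dissection microscope as an ordinal score of living worms per well, averaged across biological replicates. The scale spanned 0 (0–10 worms) to 4 (overgrown, starved), and there were two replicates.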

Question: How did the “survival and reproduction score” value turn out when COc1cccc(OCc2nc(-c3cccc(C)c3)no2)c1 was run?
Answer: The value was 4.

Question: CCOc1cc(-c2nc(-c3ccc(C)nc3OCC)no2)cc(OCC)c1OCC was tested. Which “survival and reproduction score” value did it give?
Answer: Its value is 4.

Question: Which “survival and reproduction score” value does the source give for Cc1cccc(OCc2nc(-c3ccccc3Cl)no2)c1 here?
Answer: Its value is 4.

Question: Cc1ccc(OC(C)c2nc(-c3ccc4c(c3)OCO4)no2)cc1C (centres undefined) was tested. Which “survival and reproduction score” value did it give?
Answer: The value was 4.

Question: COC(=O)c1ccc(Cl)c(NC(=O)CSc2nnc(-c3ccc(Cl)cc3)o2)c1 was tested. Which “survival and reproduction score” value did it give?
Answer: Its value is 4.

Question: How did the “survival and reproduction score” value turn out when O=C(CSc1nnc(-c2cccc(Cl)c2)o1)Nc1ccccc1 was run?
Answer: Its value is 4.

Question: With CC(Sc1nnc(-c2ccco2)o1)C(=O)NC(c1ccccc1)c1ccccc1 (centres undefined) as the compound, how does the “survival and reproduction score” value read?
Answer: The value was 4.

Question: For Cc1ccc(-c2noc(COc3ccc(Cl)cc3C)n2)cc1, which “survival and reproduction score” value is on record?
Answer: The value was 2.

Question: For COc1ccc(-c2nnc(SCC(=O)Nc3ccc(Cl)c(Br)c3)o2)cc1, which “survival and reproduction score” value is on record?
Answer: The value was 4.

Question: With COc1cccc(-c2noc(COc3ccc(C(C)C)cc3)n2)c1 as the compound, how does the “survival and reproduction score” value read?
Answer: Its value is 4.

Question: For CCOc1cc(-c2nc(-c3cccnc3)no2)cc(OCC)c1OCC, which “survival and reproduction score” value is on record?
Answer: The value was 4.

Question: For Cc1cc(OCc2nc(-c3ccncc3)no2)c(C)c(C)c1Br, which “survival and reproduction score” value is on record?
Answer: The value was 4.

Question: For Cc1cccc(OCc2nc(-c3ccccc3)no2)c1, which “survival and reproduction score” value is on record?
Answer: Its value is 1.5.

Question: How did the “survival and reproduction score” value turn out when FC(F)(F)c1cccc(-c2noc(-c3ccc4c(c3)OCO4)n2)c1 was run?
Answer: Its value is 4.

Question: Clc1ccccc1-c1noc(-c2ccccc2Cl)n1 was tested. Which “survival and reproduction score” value did it give?
Answer: Its value is 2.

Question: With O=C(CSc1nnc(-c2cccc(Br)c2)o1)c1ccccc1 as the compound, how does the “survival and reproduction score” value read?
Answer: The value was 4.

Question: How did the “survival and reproduction score” value turn out when Brc1ccc(-c2nc(-c3ccccc3)no2)cc1 was run?
Answer: Its value is 0 (active).

Question: With O=C(CSc1nnc(-c2cccc3ccccc23)o1)Nc1cccc(F)c1 as the compound, how does the “survival and reproduction score” value read?
Answer: The value was 4.

Question: For Cc1cccc(NC(=O)CSc2nnc(-c3ccncc3)o2)c1C, which “survival and reproduction score” value is on record?
Answer: Its value is 4.

Question: How did the “survival and reproduction score” value turn out when COc1cccc(-c2nc(-c3ccc(Cl)cc3)no2)c1 was run?
Answer: The value was 4.

Question: Which “survival and reproduction score” value does the source give for CCc1nnc(NC(=O)CSc2nnc(-c3cccc(C)c3)o2)s1 here?
Answer: The value was 4.

Question: With CC(C)c1ccc(OCc2nc(-c3ccncc3)no2)c(Br)c1 as the compound, how does the “survival and reproduction score” value read?
Answer: The value was 4.

Question: COc1cccc(-c2nnc(SCC(=O)NC3CCCCC3)o2)c1 was tested. Which “survival and reproduction score” value did it give?
Answer: The value was 4.

Question: Which “survival and reproduction score” value does the source give for COc1nc(-c2ccc(Cl)cc2)ccc1-c1noc(C)n1 here?
Answer: The value was 4.

Question: With Cc1cc(OCc2nc(-c3ccccn3)no2)c(C)cc1Br as the compound, how does the “survival and reproduction score” value read?
Answer: The value was 4.

Question: With Cc1ccc(C)c(-c2nc(-c3ccc(Cl)cc3)no2)c1 as the compound, how does the “survival and reproduction score” value read?
Answer: The value was 4.

Question: For Cc1ccccc1OCc1nc(-c2cccc(C(F)(F)F)c2)no1, which “survival and reproduction score” value is on record?
Answer: The value was 4.

Question: With Cc1ccc(-c2nc(-c3ccc(C(F)(F)F)cc3)no2)cc1 as the compound, how does the “survival and reproduction score” value read?
Answer: Its value is 0 (active).

Question: Cc1cc(OCc2nc(-c3cccnc3)no2)c(C)cc1Br was tested. Which “survival and reproduction score” value did it give?
Answer: The value was 4.

Question: How did the “survival and reproduction score” value turn out when CC(C)CCC(=O)Nc1ccccc1-c1nc(-c2ccccn2)no1 was run?
Answer: Its value is 2.

Question: For Cc1ccc(NC(=O)CSc2nnc(-c3ccc(C(C)(C)C)cc3)o2)c(C)c1, which “survival and reproduction score” value is on record?
Answer: Its value is 2.

Question: With COc1cccc(-c2noc(COc3ccc(C)cc3)n2)c1 as the compound, how does the “survival and reproduction score” value read?
Answer: Its value is 4.

Question: With CCc1ccc(NC(=O)CSc2nnc(-c3ccco3)o2)cc1 as the compound, how does the “survival and reproduction score” value read?
Answer: Its value is 4.

Question: With Cc1ccc(-c2nc(-c3ccncc3)no2)c(Cl)c1 as the compound, how does the “survival and reproduction score” value read?
Answer: Its value is 2.

Question: With Cc1ccccc1-c1noc(-c2ccc(F)cc2)n1 as the compound, how does the “survival and reproduction score” value read?
Answer: The value was 4.

Question: For COc1nc(C)ccc1-c1noc(-c2ccc(F)cc2)n1, which “survival and reproduction score” value is on record?
Answer: The value was 4.

Question: Cc1cc(Cl)ccc1OCc1nc(-c2cccnc2)no1 was tested. Which “survival and reproduction score” value did it give?
Answer: Its value is 4.

Question: COc1nc2ccc(C)cc2cc1-c1noc(-c2ccncc2)n1 was tested. Which “survival and reproduction score” value did it give?
Answer: Its value is 4.

Question: For CCOc1cc(-c2nc(-c3ccc(OC)cc3)no2)cc(OCC)c1OCC, which “survival and reproduction score” value is on record?
Answer: The value was 4.

— the supplement of paper PMC11219838
